Binding signal data for 1 sequence are collected here from paper PMC7862700, “An all-to-all approach to the identification of sequence-specific readers for epigenetic DNA modifications on cytosine”.

What all share (test): DAPPL (digital affinity profiling via proximity ligation, sequencing); 10 mM Tris-HCl pH 7.5, 50 mM NaCl, 1 mM DTT, 4% glycerol, room temperature, 30 min; GST-TFs on glutathione beads, 16-mer random dsDNA library, 0.1% formaldehyde crosslink after washing; high values mean tight binding
Details in all cases: protein: recombinant; tags: N-terminal GST; dsDNA, one strand shown

One assay concerns the target T1, FLI1 (Homo sapiens, UniProt Q01543 1-452).
T1 sequence: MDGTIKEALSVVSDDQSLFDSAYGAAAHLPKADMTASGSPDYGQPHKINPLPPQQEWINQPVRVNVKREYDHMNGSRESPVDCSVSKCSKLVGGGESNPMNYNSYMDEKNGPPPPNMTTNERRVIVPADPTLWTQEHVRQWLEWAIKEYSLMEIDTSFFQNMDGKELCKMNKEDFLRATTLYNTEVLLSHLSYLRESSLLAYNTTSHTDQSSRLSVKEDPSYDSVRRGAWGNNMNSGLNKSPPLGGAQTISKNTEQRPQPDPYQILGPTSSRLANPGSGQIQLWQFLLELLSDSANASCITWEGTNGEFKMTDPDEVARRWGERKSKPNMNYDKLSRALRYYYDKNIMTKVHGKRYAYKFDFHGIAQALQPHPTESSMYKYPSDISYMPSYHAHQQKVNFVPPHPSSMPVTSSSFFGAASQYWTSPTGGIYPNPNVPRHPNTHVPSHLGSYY
Summed up:
(§1)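 After expression in yeast as GST fusions, human transcription factors were bound to glutathione beads, DNA-barcoded and mixed with a tag-only sample. The pools were incubated with 200 nmole of a 16-mer random double-stranded DNA library in Tris/NaCl/DTT/glycerol buffer (30 min, room temperature), washed and crosslinked with 0.1% formaldehyde. Proximity ligation with BsaI/T4 ligase ran for 1 h at 37 °C, before PCR amplification and sequencing on an Illumina NextSeq500. Binding signal is a hexamer's read frequency for a factor divided by its frequency for the tag-only sample.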

In a further assay the target is T2, ELK1 (Homo sapiens, UniProt P19419 1-428).
T2 sequence: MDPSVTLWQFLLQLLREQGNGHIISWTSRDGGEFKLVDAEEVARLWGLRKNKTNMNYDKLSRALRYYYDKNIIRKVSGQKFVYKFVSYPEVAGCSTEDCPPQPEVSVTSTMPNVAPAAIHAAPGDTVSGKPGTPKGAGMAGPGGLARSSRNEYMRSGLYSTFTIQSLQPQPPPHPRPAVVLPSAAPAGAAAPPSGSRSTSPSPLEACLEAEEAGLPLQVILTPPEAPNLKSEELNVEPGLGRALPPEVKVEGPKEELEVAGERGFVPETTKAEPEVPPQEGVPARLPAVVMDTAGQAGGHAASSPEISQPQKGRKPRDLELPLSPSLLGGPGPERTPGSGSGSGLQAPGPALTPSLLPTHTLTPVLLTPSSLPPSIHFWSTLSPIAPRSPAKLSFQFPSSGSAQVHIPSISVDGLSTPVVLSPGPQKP
Summed up: as §1

Another assay addresses T3, GABPA (Homo sapiens, UniProt Q06546 1-454).
T3 sequence: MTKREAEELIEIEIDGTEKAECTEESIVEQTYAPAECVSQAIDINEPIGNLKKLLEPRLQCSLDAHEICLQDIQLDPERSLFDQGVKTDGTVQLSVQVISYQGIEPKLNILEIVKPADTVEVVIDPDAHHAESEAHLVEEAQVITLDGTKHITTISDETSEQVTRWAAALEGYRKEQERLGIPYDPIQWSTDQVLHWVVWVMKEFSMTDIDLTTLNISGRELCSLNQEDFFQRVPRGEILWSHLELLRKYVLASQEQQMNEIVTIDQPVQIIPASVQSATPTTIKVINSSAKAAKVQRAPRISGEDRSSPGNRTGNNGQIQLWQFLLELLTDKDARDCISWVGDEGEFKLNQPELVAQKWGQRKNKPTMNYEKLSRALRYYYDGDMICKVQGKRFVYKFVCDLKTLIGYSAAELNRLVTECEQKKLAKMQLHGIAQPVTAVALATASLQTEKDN
An outline of the steps:
as §1

The target in the next assay is T4, ERG (Homo sapiens, UniProt P11308 1-479).
T4 sequence: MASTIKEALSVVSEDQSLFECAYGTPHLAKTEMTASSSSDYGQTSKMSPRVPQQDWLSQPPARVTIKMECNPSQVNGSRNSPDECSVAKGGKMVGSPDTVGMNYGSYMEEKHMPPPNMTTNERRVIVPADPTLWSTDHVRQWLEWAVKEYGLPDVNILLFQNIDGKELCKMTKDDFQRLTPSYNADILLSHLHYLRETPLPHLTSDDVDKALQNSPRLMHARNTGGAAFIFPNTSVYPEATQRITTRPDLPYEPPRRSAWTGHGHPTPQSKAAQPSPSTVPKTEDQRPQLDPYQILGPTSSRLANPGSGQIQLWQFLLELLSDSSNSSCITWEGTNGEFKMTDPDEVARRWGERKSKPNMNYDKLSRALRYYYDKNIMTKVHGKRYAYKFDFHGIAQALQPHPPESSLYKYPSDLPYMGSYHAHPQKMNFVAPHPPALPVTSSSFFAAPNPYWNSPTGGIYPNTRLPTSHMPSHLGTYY
Summed up:
as §1

The target in the next assay is ELF1 (Homo sapiens, UniProt P32519 1-619). An outline of the steps: as §1
For the next assay, the target named is T5, EHF (Homo sapiens, UniProt Q9NZC4 1-300).
T5 sequence: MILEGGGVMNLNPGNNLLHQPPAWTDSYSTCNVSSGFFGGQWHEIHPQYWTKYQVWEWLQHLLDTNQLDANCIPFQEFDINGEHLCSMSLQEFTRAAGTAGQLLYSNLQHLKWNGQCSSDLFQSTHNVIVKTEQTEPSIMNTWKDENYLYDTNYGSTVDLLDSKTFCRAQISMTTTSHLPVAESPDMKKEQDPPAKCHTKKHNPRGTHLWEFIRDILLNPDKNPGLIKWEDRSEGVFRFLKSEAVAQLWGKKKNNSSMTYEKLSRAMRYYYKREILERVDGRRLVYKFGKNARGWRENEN
An outline of the steps:
as §1

Another assay concerns the target SPI1 (Homo sapiens, UniProt P17947 1-270). Summed up:
as §1

For the next assay, the target named is SPIB (Homo sapiens, UniProt Q01892 1-262). An outline of the steps: as §1
A further assay addresses T6, ELK3 (Homo sapiens, UniProt P41970 1-407).
T6 sequence: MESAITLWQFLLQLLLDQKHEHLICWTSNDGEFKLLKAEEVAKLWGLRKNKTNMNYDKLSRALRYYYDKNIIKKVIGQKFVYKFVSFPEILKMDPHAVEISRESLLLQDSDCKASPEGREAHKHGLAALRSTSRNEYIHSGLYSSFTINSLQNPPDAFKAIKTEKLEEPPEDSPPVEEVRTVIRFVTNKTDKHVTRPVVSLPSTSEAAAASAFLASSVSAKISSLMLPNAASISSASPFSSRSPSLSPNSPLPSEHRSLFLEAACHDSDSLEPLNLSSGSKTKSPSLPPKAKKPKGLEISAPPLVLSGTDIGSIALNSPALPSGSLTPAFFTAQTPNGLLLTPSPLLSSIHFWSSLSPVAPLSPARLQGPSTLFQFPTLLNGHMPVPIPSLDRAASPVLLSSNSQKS
Summed up: as §1

Another assay deals with T7, FEV (Homo sapiens, UniProt Q99581 1-238).
T7 sequence: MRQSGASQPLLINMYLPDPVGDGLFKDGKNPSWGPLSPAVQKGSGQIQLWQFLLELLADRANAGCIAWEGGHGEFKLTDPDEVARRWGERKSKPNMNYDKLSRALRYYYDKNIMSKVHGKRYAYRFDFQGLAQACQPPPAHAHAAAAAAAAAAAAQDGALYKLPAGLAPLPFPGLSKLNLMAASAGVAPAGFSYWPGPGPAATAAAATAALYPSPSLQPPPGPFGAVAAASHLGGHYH
An outline of the steps: as §1

Another assay concerns the target ETV5 (Homo sapiens, UniProt P41161 1-510). An outline of the steps:
as §1

Another assay has as its target T8, SPIC (Homo sapiens, UniProt Q8N5J4 1-248).
T8 sequence: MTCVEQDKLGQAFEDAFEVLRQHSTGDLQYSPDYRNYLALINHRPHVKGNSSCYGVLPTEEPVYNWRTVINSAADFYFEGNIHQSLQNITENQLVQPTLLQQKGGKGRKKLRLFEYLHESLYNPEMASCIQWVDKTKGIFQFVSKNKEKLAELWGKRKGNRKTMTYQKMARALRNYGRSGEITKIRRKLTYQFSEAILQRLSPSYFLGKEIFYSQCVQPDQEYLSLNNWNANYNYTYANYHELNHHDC
Summed up: as §1

The next assay concerns the target ELF4 (Homo sapiens, UniProt Q99607 1-663). An outline of the steps: as §1
The target in another assay is ETV1 (Homo sapiens, UniProt P50549 1-477). An outline of the steps:
as §1

The next assay deals with T9, ETV3L (Homo sapiens, UniProt Q6ZN32 1-361).
T9 sequence: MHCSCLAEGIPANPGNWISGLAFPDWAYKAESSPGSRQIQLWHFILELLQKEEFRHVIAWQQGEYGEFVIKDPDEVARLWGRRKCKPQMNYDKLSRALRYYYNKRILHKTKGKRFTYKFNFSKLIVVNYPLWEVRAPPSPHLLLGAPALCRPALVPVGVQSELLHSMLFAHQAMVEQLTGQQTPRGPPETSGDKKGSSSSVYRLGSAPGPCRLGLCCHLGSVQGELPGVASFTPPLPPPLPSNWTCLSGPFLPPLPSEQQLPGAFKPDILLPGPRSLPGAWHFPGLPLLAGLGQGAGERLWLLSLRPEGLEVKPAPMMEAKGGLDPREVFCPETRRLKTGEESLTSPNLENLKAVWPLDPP
An outline of the steps:
as §1

For the next assay, the target named is T10, ETS2 (Homo sapiens, UniProt P15036 1-469).
T10 sequence: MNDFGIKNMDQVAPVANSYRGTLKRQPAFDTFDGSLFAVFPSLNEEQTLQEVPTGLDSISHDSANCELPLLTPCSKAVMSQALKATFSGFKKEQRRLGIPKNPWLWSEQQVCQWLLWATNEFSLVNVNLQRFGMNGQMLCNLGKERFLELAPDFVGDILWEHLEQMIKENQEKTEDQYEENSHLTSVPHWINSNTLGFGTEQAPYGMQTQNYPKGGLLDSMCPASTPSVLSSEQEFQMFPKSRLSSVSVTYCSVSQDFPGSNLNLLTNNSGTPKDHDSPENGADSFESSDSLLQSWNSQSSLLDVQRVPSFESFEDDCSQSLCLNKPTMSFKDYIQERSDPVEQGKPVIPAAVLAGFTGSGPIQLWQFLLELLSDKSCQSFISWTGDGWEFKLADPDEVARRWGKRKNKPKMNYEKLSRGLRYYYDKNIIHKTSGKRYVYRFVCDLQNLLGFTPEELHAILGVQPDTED
An outline of the steps: as §1

Another assay concerns the target T11, ELF5 (Homo sapiens, UniProt Q9UKW6-2 1-255).
T11 sequence: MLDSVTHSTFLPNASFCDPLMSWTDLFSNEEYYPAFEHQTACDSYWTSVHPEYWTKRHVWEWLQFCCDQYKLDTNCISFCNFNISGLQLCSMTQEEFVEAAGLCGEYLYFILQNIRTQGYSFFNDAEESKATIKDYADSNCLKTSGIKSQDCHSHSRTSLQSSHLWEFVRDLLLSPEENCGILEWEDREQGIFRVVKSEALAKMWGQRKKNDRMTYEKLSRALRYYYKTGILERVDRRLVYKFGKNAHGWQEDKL
An outline of the steps: as §1

In another assay the target is T12, ETV3 (Homo sapiens, UniProt P41162-2 1-143).
T12 sequence: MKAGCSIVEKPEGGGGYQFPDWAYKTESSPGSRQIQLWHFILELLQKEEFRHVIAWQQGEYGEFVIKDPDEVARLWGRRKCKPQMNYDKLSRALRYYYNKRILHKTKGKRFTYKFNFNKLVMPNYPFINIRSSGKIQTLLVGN
An outline of the steps: as §1

In a further assay the target is ETV6 (Homo sapiens, UniProt P41212 1-452). An outline of the steps: as §1
Chain of ETV6 (P41212 whole entry): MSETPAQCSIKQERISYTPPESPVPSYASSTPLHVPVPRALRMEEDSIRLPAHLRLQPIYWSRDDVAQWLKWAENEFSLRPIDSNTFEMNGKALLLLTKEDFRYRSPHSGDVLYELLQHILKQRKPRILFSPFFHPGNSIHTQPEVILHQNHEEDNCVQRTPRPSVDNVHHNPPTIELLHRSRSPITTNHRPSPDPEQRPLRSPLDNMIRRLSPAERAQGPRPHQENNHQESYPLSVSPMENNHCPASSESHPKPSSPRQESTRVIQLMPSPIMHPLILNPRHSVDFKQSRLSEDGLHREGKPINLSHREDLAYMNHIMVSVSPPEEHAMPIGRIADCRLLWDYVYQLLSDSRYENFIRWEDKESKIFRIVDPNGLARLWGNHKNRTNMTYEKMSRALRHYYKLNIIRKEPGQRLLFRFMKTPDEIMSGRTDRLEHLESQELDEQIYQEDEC

Chain of ETV1 (P50549 whole entry): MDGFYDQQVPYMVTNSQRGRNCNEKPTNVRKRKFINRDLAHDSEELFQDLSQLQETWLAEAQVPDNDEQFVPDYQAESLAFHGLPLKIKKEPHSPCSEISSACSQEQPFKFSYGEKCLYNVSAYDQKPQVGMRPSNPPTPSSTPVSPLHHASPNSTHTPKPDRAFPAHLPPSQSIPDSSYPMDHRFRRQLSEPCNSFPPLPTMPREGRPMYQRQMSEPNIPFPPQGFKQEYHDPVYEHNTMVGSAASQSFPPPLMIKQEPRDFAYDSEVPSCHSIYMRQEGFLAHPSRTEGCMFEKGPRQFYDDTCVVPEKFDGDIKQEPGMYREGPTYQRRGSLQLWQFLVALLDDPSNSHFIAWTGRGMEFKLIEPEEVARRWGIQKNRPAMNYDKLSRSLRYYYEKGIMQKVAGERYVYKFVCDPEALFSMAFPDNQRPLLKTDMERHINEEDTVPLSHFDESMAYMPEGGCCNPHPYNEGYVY
Chain of ELF1 (P32519 whole entry): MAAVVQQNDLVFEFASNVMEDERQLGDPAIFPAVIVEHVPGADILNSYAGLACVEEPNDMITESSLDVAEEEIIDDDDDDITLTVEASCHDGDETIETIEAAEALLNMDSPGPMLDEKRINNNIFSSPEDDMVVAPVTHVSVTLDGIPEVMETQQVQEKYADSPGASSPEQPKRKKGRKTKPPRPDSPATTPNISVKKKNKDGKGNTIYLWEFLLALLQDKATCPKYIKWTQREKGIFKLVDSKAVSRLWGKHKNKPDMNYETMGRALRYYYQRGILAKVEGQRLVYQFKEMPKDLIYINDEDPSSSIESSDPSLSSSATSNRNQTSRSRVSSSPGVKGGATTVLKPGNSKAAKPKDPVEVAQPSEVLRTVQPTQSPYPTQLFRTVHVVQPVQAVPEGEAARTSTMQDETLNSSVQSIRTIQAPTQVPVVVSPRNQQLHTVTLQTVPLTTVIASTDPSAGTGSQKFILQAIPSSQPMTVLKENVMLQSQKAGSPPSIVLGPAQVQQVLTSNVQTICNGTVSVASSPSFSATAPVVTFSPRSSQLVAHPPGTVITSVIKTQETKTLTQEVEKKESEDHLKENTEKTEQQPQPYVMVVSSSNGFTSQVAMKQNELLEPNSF
Chain of ELF4 (Q99607 whole entry): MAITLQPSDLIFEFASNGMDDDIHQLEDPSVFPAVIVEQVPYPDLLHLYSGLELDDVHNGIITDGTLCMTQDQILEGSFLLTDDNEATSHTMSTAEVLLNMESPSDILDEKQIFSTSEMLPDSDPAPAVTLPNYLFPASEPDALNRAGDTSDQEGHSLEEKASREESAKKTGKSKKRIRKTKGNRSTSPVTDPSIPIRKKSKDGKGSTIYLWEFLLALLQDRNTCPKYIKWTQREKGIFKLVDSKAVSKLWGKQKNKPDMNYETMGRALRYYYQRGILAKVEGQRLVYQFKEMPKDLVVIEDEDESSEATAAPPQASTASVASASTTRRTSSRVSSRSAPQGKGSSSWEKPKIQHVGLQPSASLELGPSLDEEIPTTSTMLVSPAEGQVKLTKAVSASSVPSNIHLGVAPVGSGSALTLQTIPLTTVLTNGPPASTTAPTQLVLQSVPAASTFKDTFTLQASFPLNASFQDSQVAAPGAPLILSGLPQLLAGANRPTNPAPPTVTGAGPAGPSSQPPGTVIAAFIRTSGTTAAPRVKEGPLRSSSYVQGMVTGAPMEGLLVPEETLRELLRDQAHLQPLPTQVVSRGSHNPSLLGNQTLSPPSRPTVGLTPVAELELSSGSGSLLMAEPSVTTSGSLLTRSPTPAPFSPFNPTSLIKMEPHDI
Chain of ETV5 (P41161 whole entry): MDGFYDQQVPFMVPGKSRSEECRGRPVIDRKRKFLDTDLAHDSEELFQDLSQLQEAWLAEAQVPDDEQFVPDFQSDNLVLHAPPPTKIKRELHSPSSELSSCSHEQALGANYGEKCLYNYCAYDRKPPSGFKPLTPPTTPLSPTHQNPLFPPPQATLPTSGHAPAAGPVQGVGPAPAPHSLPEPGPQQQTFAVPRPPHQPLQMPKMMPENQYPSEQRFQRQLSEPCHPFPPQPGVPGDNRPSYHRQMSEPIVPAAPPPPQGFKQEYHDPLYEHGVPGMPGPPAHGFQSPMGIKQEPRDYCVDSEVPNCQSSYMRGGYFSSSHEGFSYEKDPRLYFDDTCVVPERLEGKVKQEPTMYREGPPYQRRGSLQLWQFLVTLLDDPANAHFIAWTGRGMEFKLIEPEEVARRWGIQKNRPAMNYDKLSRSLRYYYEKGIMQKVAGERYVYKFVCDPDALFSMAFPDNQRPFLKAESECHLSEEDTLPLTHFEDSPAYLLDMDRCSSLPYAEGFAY
Chain of SPIB (Q01892 whole entry): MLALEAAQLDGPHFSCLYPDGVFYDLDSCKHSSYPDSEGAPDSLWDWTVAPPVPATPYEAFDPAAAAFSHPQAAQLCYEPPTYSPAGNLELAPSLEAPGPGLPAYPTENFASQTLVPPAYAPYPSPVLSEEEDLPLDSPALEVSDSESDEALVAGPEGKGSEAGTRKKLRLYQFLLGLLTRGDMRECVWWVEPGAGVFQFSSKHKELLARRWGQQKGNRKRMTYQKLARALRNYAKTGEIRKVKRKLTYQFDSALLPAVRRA

With GCTGCC, the binding signal in the assay with FLI1 was 1.13 fold enrichment (6-mer frequency, TF over GST control); with ELK1, 1.08 fold enrichment (6-mer frequency, TF over GST control); with GABPA it was 1.18 fold enrichment (6-mer frequency, TF over GST control); with ERG it was 1.02 fold enrichment (6-mer frequency, TF over GST control); with ELF1, 1.03 fold enrichment (6-mer frequency, TF over GST control); with EHF it was 1.24 fold enrichment (6-mer frequency, TF over GST control). For the same sequence, the binding signal with SPI1 is 1.06 fold enrichment (6-mer frequency, TF over GST control); with SPIB, 1.03 fold enrichment (6-mer frequency, TF over GST control); in the assay with ELK3, 1.05 fold enrichment (6-mer frequency, TF over GST control); with FEV it was 1.14 fold enrichment (6-mer frequency, TF over GST control); with ETV5 it was 1.04 fold enrichment (6-mer frequency, TF over GST control); in the assay with SPIC, 1.01 fold enrichment (6-mer frequency, TF over GST control). For the same sequence, the binding signal with ELF4 is 1.06 fold enrichment (6-mer frequency, TF over GST control); with ETV1, 1.19 fold enrichment (6-mer frequency, TF over GST control); in the assay with ETV3L it was 1.03 fold enrichment (6-mer frequency, TF over GST control); with ETS2, 1.08 fold enrichment (6-mer frequency, TF over GST control); with ELF5, 1.09 fold enrichment (6-mer frequency, TF over GST control); with ETV3, 1.12 fold enrichment (6-mer frequency, TF over GST control). In the assay with ETV6, the binding signal is 1.13 fold enrichment (6-mer frequency, TF over GST control).
